Source: PubChem BioAssay (NCATS)
Inconclusive results are not listed. Activity calls are given as the source filed them. Calls follow the shape of the dose curve; as a rule, active = well fitted curve in the direction sought with a large enough effect; inconclusive = small, poorly fitted or top-dose-only effect, or another doubt; inactive = no such curve, though single readings can be large; an effect the other way counts as inactive or inconclusive.

Legend:
[1] = MultiTox-Fluor Cytotoxicity Assay - LYMP1-002 - Dead Cells (AID 960);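 also: cells exposed to compound for 16 h at 37 °C; nearly all actives have a fitted effect of over 60% in size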
In short: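 Concentration-dependent increases in membrane-leaked protease activity are quantified in LYMP1-002 cells after 16 hr treatment; values are normalized against DMSO and tetraoctylammonium bromide (15 uM) controls and AC50 derived by Hill modeling.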

[2] = MultiTox-Fluor Cytotoxicity Assay - LYMP1-003 - Dead Cells (AID 961);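 also: cells exposed to compound for 16 h at 37 °C; nearly all actives have a fitted effect of over 70% in size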
In short: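 Human lymphoblastoid LYMP1-003 cells (2500/well) were treated with compounds for 16 hr at 37 C in complete medium. Dead-cell protease release was read by bis-AAF-R110 fluorescence (Ex/Em 485/520). AC50 came from Hill fits, normalized to DMSO and 15 uM tetraoctylammonium bromide.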

[3] = MultiTox-Fluor Cytotoxicity Assay - LYMP1-003 - Live Cells (AID 962);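 also: cells exposed to compound for 16 hours at 37 °C; cytotoxic hits lower the live-cell protease signal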
In short: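 Human lymphoblastoid line LYMP1-003 in complete culture medium, treated 16 hr with titrated compounds. Viable cells quantified via cell-permeant GF-AFC substrate fluorescence; AC50 derived by Hill fitting.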

[4] = Cell Viability - LYMP1-003 - Assay at 24 hr (AID 963)
In short: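 The lymphoblastoid line was treated with titrated compounds for 24 hours, and viable cell number estimated from luciferase-based ATP luminescence.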

[5] = Cell Viability - LYMP1-003 - Assay at 40 hr (AID 964); also: series mostly up to about 92 µM; nearly all actives have a fitted effect of over 60% in size
In short: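 Acute toxicity is scored as a concentration-dependent loss of intracellular ATP in LYMP1-003 cells (2500/well, complete medium) after 40 hr at 37 C, measured by CellTiter-Glo luminescence; AC50 values derive from standard Hill modelling.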

[6] = Cell Viability - LYMP2-003 (AID 965);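 also: cells exposed to compounds for 24 h before reading; nearly all actives have a fitted effect of over 50% in size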
In short: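 Acute cytotoxicity is scored as a concentration-dependent drop in intracellular ATP, measured by luciferase luminescence in human lymphoblastoid cells treated for 24 hours at 37 C. AC50 values derive from Hill-equation modelling.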

[7] = Cell Viability - LYMP2-004 (AID 966); also: nearly all actives have a fitted effect of over 65% in size
In short: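 Viable-cell number estimated from ATP luminescence (CellTiter-Glo) in 2500 human lymphoblastoid cells/well after 24 hr at 37 C with compound. AC50 fitted to the standard Hill equation.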

[8] = Cell Viability - LYMP2-005 (AID 967); also: series mostly up to about 92 µM
In short: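 qHTS viability screen in LYMP2-005 cells: 24 h at 37 C with compound, ATP luminescence via CellTiter-Glo, AC50 from Hill curves.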

[9] = Cell Viability - LYMP2-009 (AID 968); also: series mostly up to about 92 µM; nearly all actives have a fitted effect of over 55% in size
[10] = Cell Viability - LYMP2-011 (AID 969); also: nearly all actives have a fitted effect of over 60% in size
In short: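 Cells seeded at 2500 per well rest 5 hr before compound addition, then incubate 24 hr at 37 C. CellTiter-Glo reagent is added for 30 min at room temperature before luminescence detection.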

[11] = Cell Viability - LYMP2-013 (AID 970); also: series mostly up to about 92 µM; nearly all actives have a fitted effect of over 55% in size
In short: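 In complete culture medium, human lymphoblastoid cells were dosed for 24 hr at 37 C, with tetraoctylammonium bromide (6.4pM to 92 uM) as positive control. Viability reflects luciferase-based ATP signal; AC50 derived from concentration-response curves.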

[12] = Cell Viability - LYMP2-015 (AID 971); also: nearly all actives have a fitted effect of over 55% in size
In short: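 AC50 values reflect Hill-model fits of ATP-based luminescence (CellTiter-Glo) from a human lymphoblastoid line, 2500 cells/well, treated 24 hr at 37 C.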

[13] = Cell Viability - LYMP2-017 (AID 972);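 also: series mostly up to about 92 µM; cells exposed to compound for 24 hours at 37 °C; nearly all actives have a fitted effect of over 55% in size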
In short: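 In this qHTS format, lymphoblastoid cells in complete medium receive test compound for a day at 37 C before ATP content is quantified by luciferase luminescence. Reported AC50 figures come from standard Hill-equation curve fitting.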

[14] = Cell Viability - LYMP2-019 (AID 973); also: nearly all actives have a fitted effect of over 55% in size
In short: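 AC50 values come from Hill-equation modelling of qHTS concentration-response curves, where viability is measured as luciferase-based ATP luminescence in the lymphoblastoid line after 24 hr compound exposure in complete culture medium.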

[15] = Cell Viability - LYMP2-021 (AID 974)
In short: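 In qHTS format, compounds are tested against 2500 lymphoblastoid cells per well for 24 h; viable cell number is inferred from ATP-driven luciferase light, and Hill-equation fitting yields AC50 values.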

[16] = Cell Viability - LYMP2-023 (AID 975)
In short: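 In this qHTS, ATP-based luciferase luminescence (CellTiter-Glo) is quantified in human lymphoblastoid cells after 24 hr compound treatment at 37 C; tetraoctylammonium bromide serves as positive control. Concentration-response curves are Hill-fitted to give AC50.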

[17] = Cell Viability - LYMP2-025 (AID 976); also: series mostly up to about 92 µM
In short: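 Luminescent ATP readout after 24 hr treatment of a human lymphoblastoid line (LYMP2-025, 2500 cells/well, 37 C). Reagent developed 30 min at room temperature; AC50 fitted with the Hill equation.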

[18] = Cell Viability - LYMP2-002 (AID 977);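 also: series mostly up to about 92 µM; compound exposure lasted 24 h at 37 °C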
In short: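 Human lymphoblastoid cells, 2500/well, complete medium; 5 h 37 C settle; compound 24 h 37 C; CellTiter-Glo, 30 min RT; luminescence. Decrease in ATP = cytotoxicity; AC50 via Hill equation.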

[19] = Cell Viability - LYMP2-006 (AID 978); also: series mostly up to about 92 µM; nearly all actives have a fitted effect of over 60% in size
In short: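 Concentration-dependent loss of intracellular ATP in a human lymphoblastoid line after 24 hr treatment at 37 C was measured by CellTiter-Glo luminescence, with AC50 values obtained from standard Hill-equation modelling.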

[20] = Cell Viability - LYMP2-007 (AID 979)
In short: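 Measured via luciferase-based ATP quantitation: lymphoblastoid cells, 24 hr compound exposure at 37 C, AC50 from Hill fits.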

Measured: outcome

Cc1cc(O)c2c(c1)C(=O)c1cccc(O)c1C2=O
inactive: [1] | [2] | [3] | [4] | [5] | [6] | [7] | [8] | [9] | [10] | [11] | [12] | [13] | [14] | [15] | [16] | [17] | [18] | [19] | [20]
